Several values for one entry are separate records, joined by “and”; a condition that tells them apart may be missing. Equal entries are not always repeated. Records with an inconclusive call do not appear. Activity calls are given as the source filed them. Rule for the calls, unless noted: active = hit-call score of the fitted dose curve at least 0.9, where 1 is the maximum; inactive = score below 0.9.
Assays:
[1] = read-out: Monokine induced gamma interferon (MIG), CXCL9 (gene 4283); experiment: BSK_SAg_MIG: BioMAP Diversity Plus: SAg Assay for Monokine induced gamma interferon (MIG) Biomarker Activity (AID 2283092); settings: primary human HUVEC with PBMC; actives raise or lower the signal
Outline: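 ELISA readout of MIG/CXCL9; primary human umbilical vein endothelial cells co-cultured with peripheral blood mononuclear cells; 24 h post-dose; gain/loss fit vs DMSO baseline.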

[2] = BSK_SAg_PBMCCytotoxicity: PBMC Cytotoxicity Assessment in the BioMAP Diversity Plus: SAg Assay (AID 2283093); settings: primary human HUVEC with PBMC;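 note: PBMC viability measured as Alamar Blue reduction fluorescence at 546/580 nm; fitted both ways against DMSO so a hit may be loss or gain of signal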;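 for AC50: PBMC superantigen activated with SEB plus TSST-1 one hour after compound addition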
Outline: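 Human umbilical vein endothelial cells co-cultured with PBMC; PBMC (75,000/well) pre-treated with compound 1 h, then activated with SEB and TSST-1 (20 ng/mL final each) for 90 h. Alamar Blue added 6 h, fluorescence 546/580 nm; bidirectional fit versus DMSO.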

[3] = read-out: Interleukin-8 (IL8), CXCL8 (gene 3576); experiment: BSK_SAg_IL8: BioMAP Diversity Plus: SAg Assay for Interleukin-8 (IL8) Biomarker Activity (AID 2283094); settings: primary human HUVEC with PBMC; actives raise or lower the signal
Outline: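 In this co-culture of human umbilical vein endothelium with peripheral blood mononuclear cells, IL-8 is assayed by ELISA at 24 h. DMSO serves as baseline for bidirectional curve fitting.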

[4] = BSK_SAg_Proliferation: Cell Proliferation Assessment in the BioMAP Diversity Plus: SAg Assay (AID 2283095); settings: primary human HUVEC with PBMC;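 note: relative cell number as total protein by SRB absorbance in sub-confluent culture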
Outline: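 Readout is SRB-stained protein (560 nm) in a primary human HUVEC and PBMC co-culture; sub-confluent cultures are read at 96 h. Activity is fitted bidirectionally using DMSO as baseline.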

[5] = BSK_SAg_SRB: Viability Assessment in the BioMAP Diversity Plus: SAg Assay (AID 2283096); settings: primary human HUVEC with PBMC;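 note: cells read one day after compound addition; hits may be either gain or loss of signal compared with DMSO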
Outline: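 Endothelial/PBMC primary human co-culture; compound 24 h; fix 10% TCA, stain 0.1% SRB, A560; protein content as cytotoxicity proxy; bidirectional curve fit, DMSO = baseline.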

[6] = target: human CYP2C9, CYP2C9 (gene 1559) (UniProt P11712); experiment: NVS_ADME_hCYP2C9: NovaScreen (NVS) CYP450-related Enzyme Activity (ADME) Assay for human CYP2C9 (AID 2283108; active = hit-call score of the fitted dose curve at least 0.9, where 1 is the maximum)
Outline: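 Cell-free assay of recombinant human CYP2C9 produced in Sf9 cells, with enzyme activity read by fluorescence intensity 0.75 h after compound addition. Loss of signal versus an acetonitrile negative control indicates inhibition. Primary screen used 10 uM in duplicate; actives were retested in concentration series.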

[7] = target: human CYP2B6, CYP2B6 (gene 1555) (UniProt P20813); experiment: NVS_ADME_hCYP2B6: NovaScreen (NVS) CYP450-related Enzyme Activity (ADME) Assay for human CYP2B6 (AID 2283101; active = hit-call score of the fitted dose curve at least 0.9, where 1 is the maximum)
Outline: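 Fluorescence-based enzyme activity of recombinant human CYP2B6, measured 1 h post-dose against acetonitrile vehicle baseline. Screened at a single concentration of 10 uM in duplicate before concentration-response follow-up.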

[8] = target: human CYP1A2, CYP1A2 (gene 1544) (UniProt P05177); experiment: NVS_ADME_hCYP1A2: NovaScreen (NVS) CYP450-related Enzyme Activity (ADME) Assay for human CYP1A2 (AID 2283102; active = hit-call score of the fitted dose curve at least 0.9, where 1 is the maximum)
Outline: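 Inhibition scored as decrease in fluorescent product versus acetonitrile negative control. Enzyme: insect-cell recombinant human CYP1A2, substrate-specific, cell-free. Reading at 0.5 h; 10 uM duplicate initial screen with positive and negative controls on every plate.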

[9] = target: Cytochrome P450 2C19 (Homo sapiens) (UniProt P33261); experiment: NVS_ADME_hCYP2C19: NovaScreen (NVS) CYP450-related Enzyme Activity (ADME) Assay for human CYP2C19 (AID 2283113; active = hit-call score of the fitted dose curve at least 0.9, where 1 is the maximum)
Outline: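 Biochemical CYP2C19 inhibition screen: insect-cell recombinant protein plus fluorescent substrate, 1 h, fluorescence intensity. Acetonitrile defined baseline activity. Single 10 uM concentration in duplicate, with concentration-response follow-up for actives.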

[10] = target: human CYP2D6, CYP2D6 (gene 1565) (UniProt P10635); experiment: NVS_ADME_hCYP2D6: NovaScreen (NVS) CYP450-related Enzyme Activity (ADME) Assay for human CYP2D6 (AID 2283107; active = hit-call score of the fitted dose curve at least 0.9, where 1 is the maximum)
Outline: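 Biochemical fluorescence assay, insect-cell-derived enzyme. Read at 1 h; inhibition taken from loss of signal against acetonitrile. Screened at 10 uM in duplicate, with concentration series for actives.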

[11] = target: Cytochrome P450 3A4 (Homo sapiens) (UniProt P08684); experiment: NVS_ADME_hCYP3A4: NovaScreen (NVS) CYP450-related Enzyme Activity (ADME) Assay for human CYP3A4 (AID 2283110; active = hit-call score of the fitted dose curve at least 0.9, where 1 is the maximum)
Outline: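 Cell-free assay using insect-cell-expressed human CYP3A4 with a fluorogenic substrate; fluorescence intensity was read 0.33 hour after dosing. Loss of signal relative to acetonitrile vehicle indicated inhibition. Primary single-concentration screen at 10 uM, in duplicate, then concentration series.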

[12] = target: human Dual Specificity Protein Phosphatase 3 (DUSP3), DUSP3 (gene 1845) (UniProt P51452); experiment: NVS_ENZ_hDUSP3: NovaScreen (NVS) Enzymatic Assay for human Dual Specificity Protein Phosphatase 3 (DUSP3) (AID 2283152; active = hit-call score of the fitted dose curve at least 0.9, where 1 is the maximum;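 note: phosphatase activity of recombinant human DUSP3 on a fluorogenic substrate without cells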)
Outline: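 Cell-free assay with recombinant human DUSP3 and fluorogenic substrate, read by fluorescence intensity. Primary screen ran duplicate at 25 uM; actives followed up in concentration series; loss of signal versus DMSO scored.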

human CYP2C9, CYP2C9 (gene 1559), sequence (P11712 whole entry, looked up): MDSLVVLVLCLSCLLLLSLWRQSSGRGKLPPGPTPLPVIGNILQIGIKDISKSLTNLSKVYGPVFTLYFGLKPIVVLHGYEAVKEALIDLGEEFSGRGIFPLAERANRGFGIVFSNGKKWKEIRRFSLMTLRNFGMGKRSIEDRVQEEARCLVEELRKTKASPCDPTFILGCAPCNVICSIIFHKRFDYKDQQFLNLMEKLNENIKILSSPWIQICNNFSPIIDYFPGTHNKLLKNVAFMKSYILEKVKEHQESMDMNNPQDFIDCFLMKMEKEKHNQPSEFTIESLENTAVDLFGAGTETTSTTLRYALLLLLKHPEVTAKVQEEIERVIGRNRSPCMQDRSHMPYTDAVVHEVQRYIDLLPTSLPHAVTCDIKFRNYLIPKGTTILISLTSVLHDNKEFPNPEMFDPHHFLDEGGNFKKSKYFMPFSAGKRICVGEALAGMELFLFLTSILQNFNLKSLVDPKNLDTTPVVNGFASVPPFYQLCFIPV
human CYP2D6, CYP2D6 (gene 1565), sequence (P10635 whole entry, looked up): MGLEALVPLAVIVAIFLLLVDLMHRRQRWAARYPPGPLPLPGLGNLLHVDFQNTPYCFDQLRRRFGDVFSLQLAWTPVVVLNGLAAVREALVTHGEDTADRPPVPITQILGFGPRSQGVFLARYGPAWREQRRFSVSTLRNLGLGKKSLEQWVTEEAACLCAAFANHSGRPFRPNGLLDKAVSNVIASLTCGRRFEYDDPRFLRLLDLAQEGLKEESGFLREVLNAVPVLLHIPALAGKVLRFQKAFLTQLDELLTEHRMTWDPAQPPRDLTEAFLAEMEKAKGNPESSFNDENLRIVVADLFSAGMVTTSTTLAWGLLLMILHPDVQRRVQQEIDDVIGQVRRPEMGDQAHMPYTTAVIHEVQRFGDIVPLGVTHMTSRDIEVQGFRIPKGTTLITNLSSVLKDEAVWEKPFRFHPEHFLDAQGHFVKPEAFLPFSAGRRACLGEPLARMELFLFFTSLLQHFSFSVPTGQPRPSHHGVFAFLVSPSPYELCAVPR
Cytochrome P450 3A4 (Homo sapiens), sequence (P08684 whole entry, looked up): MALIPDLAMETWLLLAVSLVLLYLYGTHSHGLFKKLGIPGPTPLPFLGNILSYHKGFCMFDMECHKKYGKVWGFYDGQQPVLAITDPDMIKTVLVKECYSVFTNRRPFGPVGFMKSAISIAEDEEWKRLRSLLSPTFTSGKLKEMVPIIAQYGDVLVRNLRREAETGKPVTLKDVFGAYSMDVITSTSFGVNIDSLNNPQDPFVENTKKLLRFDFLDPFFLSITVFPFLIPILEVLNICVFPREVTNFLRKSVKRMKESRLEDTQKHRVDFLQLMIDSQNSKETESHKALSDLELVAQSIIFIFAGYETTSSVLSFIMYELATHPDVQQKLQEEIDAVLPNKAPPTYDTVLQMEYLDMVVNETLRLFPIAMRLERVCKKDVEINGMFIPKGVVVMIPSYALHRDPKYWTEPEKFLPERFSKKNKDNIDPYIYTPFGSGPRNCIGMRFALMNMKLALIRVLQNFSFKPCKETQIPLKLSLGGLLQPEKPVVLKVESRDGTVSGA
human CYP2B6, CYP2B6 (gene 1555), sequence (P20813 whole entry, looked up): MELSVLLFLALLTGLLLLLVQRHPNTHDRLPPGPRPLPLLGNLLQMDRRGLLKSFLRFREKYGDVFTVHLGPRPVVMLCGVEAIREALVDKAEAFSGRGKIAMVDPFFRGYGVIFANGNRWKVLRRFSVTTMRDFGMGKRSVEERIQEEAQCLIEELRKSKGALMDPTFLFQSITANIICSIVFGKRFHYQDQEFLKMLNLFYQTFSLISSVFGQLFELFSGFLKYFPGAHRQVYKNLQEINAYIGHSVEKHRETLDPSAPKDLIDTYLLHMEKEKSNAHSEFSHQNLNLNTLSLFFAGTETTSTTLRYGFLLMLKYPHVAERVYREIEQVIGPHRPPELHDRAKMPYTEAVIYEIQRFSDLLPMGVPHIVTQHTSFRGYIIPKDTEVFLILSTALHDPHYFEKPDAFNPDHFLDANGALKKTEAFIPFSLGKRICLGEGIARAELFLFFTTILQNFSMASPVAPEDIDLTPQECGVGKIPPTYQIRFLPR
human CYP1A2, CYP1A2 (gene 1544), sequence (P05177 whole entry, looked up): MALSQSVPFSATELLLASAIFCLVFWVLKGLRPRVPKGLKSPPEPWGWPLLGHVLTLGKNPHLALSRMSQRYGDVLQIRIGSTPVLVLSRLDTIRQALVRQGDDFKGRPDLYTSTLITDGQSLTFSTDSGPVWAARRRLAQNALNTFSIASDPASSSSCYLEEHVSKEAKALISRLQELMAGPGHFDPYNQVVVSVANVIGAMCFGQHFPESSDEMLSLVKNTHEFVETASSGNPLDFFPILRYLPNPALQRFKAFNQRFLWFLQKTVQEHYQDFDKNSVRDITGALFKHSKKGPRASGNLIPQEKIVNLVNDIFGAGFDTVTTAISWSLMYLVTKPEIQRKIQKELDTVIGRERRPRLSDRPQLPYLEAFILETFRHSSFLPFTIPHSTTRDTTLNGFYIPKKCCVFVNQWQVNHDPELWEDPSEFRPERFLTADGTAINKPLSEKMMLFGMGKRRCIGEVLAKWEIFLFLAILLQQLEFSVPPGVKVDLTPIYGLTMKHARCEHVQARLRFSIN
human Dual Specificity Protein Phosphatase 3 (DUSP3), DUSP3 (gene 1845), sequence (P51452 whole entry, looked up): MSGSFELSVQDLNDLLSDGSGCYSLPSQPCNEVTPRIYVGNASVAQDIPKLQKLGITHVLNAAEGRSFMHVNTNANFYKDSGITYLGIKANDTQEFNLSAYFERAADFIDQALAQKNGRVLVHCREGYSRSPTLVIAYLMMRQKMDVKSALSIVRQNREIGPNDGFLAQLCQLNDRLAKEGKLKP

## CCCCN(CCCC)C(=O)N(CCCC)CCCC
[1]
  outcome: inactive
[2]
  AC50: 11 µM (active)
[3]
  AC50: 15.6 µM (active)
[4]
  AC50: 7.83 µM (active)
[5]
  AC50: 20 µM (active)

## C=CC(C)(O)CCC=C(C)C (stereo not given)
[1]
  outcome: inactive
[2]
  outcome: inactive
[3]
  outcome: inactive
[4]
  outcome: inactive
[5]
  outcome: inactive

## CC(=O)C1(C)CC2=C(CCCC2(C)C)CC1C (stereo not given)
[1]
  AC50: 33.9 µM (active)
[2]
  AC50: 12 µM (active)
[3]
  AC50: 34.4 µM (active)
[4]
  AC50: 9.65 µM (active)
[5]
  AC50: 26.8 µM (active)

## CC(=O)c1c(C)c([N+](=O)[O-])c(C(C)(C)C)c([N+](=O)[O-])c1C
[1]
  outcome: inactive
[2]
  outcome: inactive
[3]
  outcome: inactive
[4]
  outcome: inactive
[5]
  outcome: inactive

## C=C(C)[C@H]1CC=C(C)C(=O)C1
[1]
  outcome: inactive
[2]
  outcome: inactive
[3]
  outcome: inactive
[4]
  outcome: inactive
[5]
  outcome: inactive
[6]
  AC50: 0.597 µM (active)

## C1=CC2C3C=CC(C3)C2C1 (stereo not given)
[1]
  outcome: inactive
[2]
  outcome: inactive
[3]
  outcome: inactive
[4]
  outcome: inactive
[5]
  outcome: inactive

## O=CN1CCOCC1
[1]
  outcome: inactive
[2]
  outcome: inactive
[3]
  outcome: inactive
[4]
  outcome: inactive
[5]
  outcome: inactive

## COc1ccc(CCN2CCC(Nc3nc4ccccc4n3Cc3ccc(F)cc3)CC2)cc1
[1]
  outcome: inactive
[2]
  AC50: 6.91 µM (active)
[3]
  AC50: 2.39 µM (active)
[4]
  AC50: 6.38 µM (active)
[5]
  AC50: 5 µM (active)

## O=C(Nc1ccc2c(O)c(N=Nc3ccc(N=Nc4ccc(S(=O)(=O)O)cc4)cc3)c(S(=O)(=O)O)cc2c1)c1ccccc1
[1]
  outcome: inactive
[2]
  outcome: inactive
[3]
  outcome: inactive
[4]
  outcome: inactive
[5]
  outcome: inactive

## O=C1OC2(c3ccccc31)c1ccc(O)c(Br)c1Oc1c2ccc(O)c1Br
[1]
  outcome: inactive
[2]
  outcome: inactive
[3]
  outcome: inactive
[4]
  AC50: 8.3 µM (active)
[5]
  outcome: inactive

## CS(=O)(=O)OCCCCOS(C)(=O)=O
[1]
  outcome: inactive
[2]
  outcome: inactive
[3]
  outcome: inactive
[4]
  outcome: inactive
[5]
  outcome: inactive
[7]
  outcome: inactive
[8]
  outcome: inactive
[6]
  AC50: 16 µM (active)
[9]
  outcome: inactive

## CS(=O)(=O)c1ccc(C2=C(c3ccccc3)C(=O)OC2)cc1
[1]
  outcome: inactive
[2]
  outcome: inactive
[3]
  outcome: inactive
[4]
  outcome: inactive
[5]
  outcome: inactive

## IC(I)I
[1]
  outcome: inactive
[2]
  outcome: inactive
[3]
  outcome: inactive
[4]
  outcome: inactive
[5]
  outcome: inactive

## C=C(C)C(=O)OCCOCCOCCOC(=O)C(=C)C
[1]
  outcome: inactive
[2]
  outcome: inactive
[3]
  outcome: inactive
[4]
  outcome: inactive
[5]
  outcome: inactive

## CCN(CC)C(=O)N(CC)CC
[1]
  outcome: inactive
[2]
  outcome: inactive
[3]
  outcome: inactive
[4]
  outcome: inactive
[5]
  outcome: inactive

## CN(c1nccc(=O)[nH]1)C1CCN(c2nc3ccccc3n2Cc2ccc(F)cc2)CC1
[1]
  outcome: inactive
[2]
  outcome: inactive
[3]
  outcome: inactive
[4]
  outcome: inactive
[5]
  outcome: inactive

## CCCCCC(C=O)=Cc1ccccc1
[1]
  outcome: inactive
[2]
  AC50: 31 µM (active)
[3]
  outcome: inactive
[4]
  AC50: 33.1 µM (active)
[5]
  outcome: inactive

## CC(CN=Cc1ccccc1O)N=Cc1ccccc1O (stereo not given)
[1]
  outcome: inactive
[2]
  outcome: inactive
[3]
  outcome: inactive
[4]
  outcome: inactive
[5]
  outcome: inactive

## COc1cc(Cl)c(OC)cc1N
[1]
  outcome: inactive
[2]
  outcome: inactive
[3]
  outcome: inactive
[4]
  outcome: inactive
[5]
  outcome: inactive
[10]
  AC50: 992 nM (active)
[6]
  outcome: inactive

## C=C(C)C(=O)OCCOCCOCCOCCOC(=O)C(=C)C
[1]
  outcome: inactive
[2]
  outcome: inactive
[3]
  outcome: inactive
[4]
  AC50: 23.9 µM (active)
[5]
  outcome: inactive

## CC1(C)C2=CCCC(C)(C)[C@]23CC[C@H]1C3
[1]
  outcome: inactive
[2]
  AC50: 35.6 µM (active)
[3]
  outcome: inactive
[4]
  AC50: 31.6 µM (active)
[5]
  outcome: inactive

## C[C@@H]1CCN(C(=O)[C@H](CCCN=C(N)N)NS(=O)(=O)c2cccc3c2NC[C@H](C)C3)[C@@H](C(=O)O)C1
[1]
  outcome: inactive
[2]
  outcome: inactive
[3]
  outcome: inactive
[4]
  outcome: inactive
[5]
  outcome: inactive

## CC=Cc1ccc(OCC)c(O)c1
[1]
  outcome: inactive
[2]
  outcome: inactive
[3]
  outcome: inactive
[4]
  outcome: inactive
[5]
  outcome: inactive

## CCCCOC(=O)CCCCCCCC(=O)OCCCC
[1]
  outcome: inactive
[2]
  outcome: inactive
[3]
  outcome: inactive
[4]
  outcome: inactive
[5]
  outcome: inactive
[11]
  AC50: 3.8 µM (active)
[12]
  outcome: inactive

## CC(C=O)Cc1ccc(C(C)(C)C)cc1 (stereo not given)
[1]
  outcome: inactive
[2]
  AC50: 20 µM (active)
[3]
  outcome: inactive
[4]
  outcome: inactive
[5]
  outcome: inactive

## CC1(C)CCC[C@]2(C)[C@H]3CCO[C@]3(C)CC[C@@H]12
[1]
  outcome: inactive
[2]
  AC50: 31.8 µM (active) and 33.4 µM (active)
[3]
  outcome: inactive
[4]
  AC50: 33.6 µM (active) and 32.7 µM (active)
[5]
  outcome: inactive

## CC(=O)Nc1ccc(C(=O)CCl)cc1
[1]
  AC50: 8.55 µM (active)
[2]
  AC50: 4.16 µM (active)
[3]
  AC50: 4.9 µM (active)
[4]
  AC50: 0.92 µM (active)
[5]
  AC50: 6.11 µM (active)
[10]
  AC50: 3640 nM (active)

— PubChem BioAssay (EPA / NIEHS)
